From PubChem BioAssay come the findings set out here.

Experiment [1] in a line: inhibitors of TNFa-induced NFkB p65 translocation, primary screen, imaging, HUVEC, MLSMR starter and 10KST1 sets (AID 438).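 For inhibition: signal is the nuclear over cytoplasmic p65 intensity ratio per well.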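 Note: compound added about 3h40 before a 20 min TNFalpha stimulation.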 To be noted: HUVEC TNFa-induced p65 nuclear translocation; cell count: measured here: nuclei count (cytotoxicity indicator), at 2.08 µM; inhibition: at 2 µM, stronger effect = higher value, 0% TNFa-plus-vehicle, 100% no-TNFa wells.
Experiment [2] is described as follows: reduction of polyQ htt aggregates in cells – imaging, exon1htt(103Q)mCFP cells, high-content imaging, primary screen (AID 483;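 active = visual image review flags a hit and inhibition of aggregation exceeds 20%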;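 note: compound exposure lasted 3 days before fixation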;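 for nuclei count: percent of the per-plate median nuclei count of sample wells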). To be noted: exon1htt(103Q)mCFP cell line, aggregate imaging, at 2 µM; inhibition of aggregation: stronger effect = higher value; nuclei count: measured here: cell count, toxicity.
Experiment [3] is described as follows: endothelial E-selectin expression blockers – imaging, HUVEC, immunofluorescence, MLSMR starter and 10KST1 sets, primary screen (AID 487;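 active = visually confirmed hit in the image check and inhibition above 20%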;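 for inhibition: signal is fraction of cell area covered by stained E-selectin grains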;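 for nuclei count: 100% = median nuclei count of all wells on the same plate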). To be noted: HUVEC TNFalpha-induced E-selectin immunofluorescence imaging, at 2 µM; inhibition: stronger effect = higher value; nuclei count: measured here: cell number, toxicity.
Experiment [4] deals with Voltage-gated potassium channel subunit beta-2 (Rattus norvegicus) (UniProt P62483). Briefly: inhibitors of rat Kvbeta2 reductase activity – biochemical, NADPH fluorescence, primary screen (AID 622;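 active = fluorescence slope higher than the sample average by over 3 SD, cut at about -0.22 in these data, passing the limit was not always enough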;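 note: slope of raw intensity against log time taken from 70 to 1610 s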). To be noted: recombinant KvBeta, 4-cyanobenzaldehyde reduction, at 10 µM, stronger effect = higher value.
Sequence of Voltage-gated potassium channel subunit beta-2 (Rattus norvegicus) (P62483 whole entry, looked up): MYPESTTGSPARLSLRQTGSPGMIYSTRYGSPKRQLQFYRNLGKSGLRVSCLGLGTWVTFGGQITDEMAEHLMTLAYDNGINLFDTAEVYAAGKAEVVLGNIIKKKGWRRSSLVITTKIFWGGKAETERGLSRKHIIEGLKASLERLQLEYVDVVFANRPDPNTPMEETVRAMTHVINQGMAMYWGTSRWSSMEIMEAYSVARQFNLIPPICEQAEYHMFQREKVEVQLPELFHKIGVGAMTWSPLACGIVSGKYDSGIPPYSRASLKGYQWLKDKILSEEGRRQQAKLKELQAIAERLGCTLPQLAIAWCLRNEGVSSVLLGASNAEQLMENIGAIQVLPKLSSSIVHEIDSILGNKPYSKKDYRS
Experiment [5] shares this target. Briefly: enhancers of rat Kvbeta2 NADPH turnover – biochemical, NADPH fluorescence, primary screen (AID 623;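 active = NADPH fluorescence slope more negative than the mean of all samples by about 3 SD, 99.7% confidence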;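 note: fluorescence intensity change per second fitted from 20 to 320 s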). To be noted: Recombinant KvBeta, NADPH fluorescence decrease slope, 10 min; at 10 µM; stronger effect = lower value.
Experiment [6] has as its target Alpha-2C adrenergic receptor (Homo sapiens) (UniProt P18825). The experiment can be described thus: compounds altering alpha2C-coupled GIRK flux – cell-based, HEK293 alpha2C/GIRK1/2, thallium flux, primary screen (AID 624;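 active = fluorescence slope after compound addition differing from the mean of all screened samples at 99.7% confidence, in either direction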;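 note: slope of fluorescence ratio to pre-addition baseline per second over 15 to 24 s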). To be noted: thallium flux BTC fluorescence, at 10 µM, actives lie on both sides.
Experiment [7] can be described thus: blockers of RIG-like receptor reporter activation – cell-based, Sendai virus stimulus, luciferase, 10K MLSCN set, TLR/RLR signaling modifier project, primary screen (AID 602276;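 active = inhibition at or above 50% at 10 µM; inactive = inhibition below 50%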;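 note: firefly luciferase from ISG56 promoter only with Renilla not read in this screen; 0% = Sendai virus plus DMSO and 100% = medium plus DMSO without virus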). To be noted: HEK293 RL24 IRF3 luciferase reporter, at 10 µM, stronger effect = higher value. (Reporter assays use an easily measured gene product as a stand-in for the process of interest.)
Experiment [8] in a line: TLR3 IRF3 reporter activation blockers – cell-based, poly I:C stimulus, luciferase, 10K MLSCN set, primary screen (AID 602277;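 active = inhibition of the reporter signal at or above 50%; inactive = inhibition below 50%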). To be noted: HEK293-TLR3 RL24 IRF3 luciferase reporter, at 10 µM, stronger effect = higher value.

The source made the active and inactive calls.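 Rule for the calls, unless noted: active = inhibition above 20% together with a positive visual image hit; inconclusive = visual image hit but inhibition not above 20%; inactive = no visual image hit.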

Sequence of Alpha-2C adrenergic receptor (Homo sapiens) (P18825 whole entry, looked up): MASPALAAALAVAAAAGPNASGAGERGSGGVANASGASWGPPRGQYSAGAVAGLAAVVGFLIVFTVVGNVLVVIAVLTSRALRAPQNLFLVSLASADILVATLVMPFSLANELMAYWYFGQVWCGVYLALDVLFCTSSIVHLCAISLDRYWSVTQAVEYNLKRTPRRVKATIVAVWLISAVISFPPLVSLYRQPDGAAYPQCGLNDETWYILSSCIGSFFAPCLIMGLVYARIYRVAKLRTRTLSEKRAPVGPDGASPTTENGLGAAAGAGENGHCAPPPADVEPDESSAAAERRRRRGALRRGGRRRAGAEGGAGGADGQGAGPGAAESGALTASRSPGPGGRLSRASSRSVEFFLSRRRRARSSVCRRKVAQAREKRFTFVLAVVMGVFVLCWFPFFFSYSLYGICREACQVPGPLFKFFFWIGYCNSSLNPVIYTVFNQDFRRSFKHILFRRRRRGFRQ

Take `O=C(CNC1CCCCCC1)Nc1ccc(S(=O)(=O)NC2CC2)cc1`: in experiment [1], the cell count came out at 727. Besides, the inhibition in experiment [1] was -4.8% (inactive); in experiment [3], -51.5% (inactive); in experiment [7], 11.1% (inactive); in experiment [8], 18.7% (inactive). The inhibition of aggregation in experiment [2] is 3.3% (inactive). The nuclei count in experiment [2] worked out at 104%; in experiment [3] it was 108%. Also, the fluorescence slope in experiment [4] is -0.49 (inactive). Besides, the NADPH fluorescence slope in experiment [5] was -5.4e-05 (inactive). Further, in experiment [6], the slope was 0.00449 (inactive).

`Cc1cc(C)c2c(C)nn(C3CCCCC3)c2n1`: the cell count in experiment [1] is 318. Moreover, the inhibition in experiment [1] was 1.7% (inactive); in experiment [3], 33.7% (inactive); in experiment [7], -18.5% (inactive); in experiment [8] it was -5.34% (inactive). Further, the inhibition of aggregation in experiment [2] is 27.2% (inactive). For the same compound, the nuclei count in experiment [2] was determined as 79.1%; in experiment [3], 86.7%. The fluorescence slope in experiment [4] was -0.514 (inactive). In addition, the NADPH fluorescence slope in experiment [5] was 1.4e-05 (inactive). Besides, the slope in experiment [6] was 0.00644 (inactive).

As for `CN(C)S(=O)(=O)c1cccc(C(=O)Nc2cccnc2)c1`, the cell count in experiment [1] amounted to 294. Besides, the inhibition in experiment [1] is 10.1% (inactive); in experiment [3], -79.6% (inactive); in experiment [7] it was 16.5% (inactive); in experiment [8] it was 10.8% (inactive). Moreover, the inhibition of aggregation in experiment [2] is 0% (inactive). Besides, the nuclei count was 103% in experiment [2] and 128% in experiment [3]. Moreover, the fluorescence slope in experiment [4] is -0.407 (inactive). The NADPH fluorescence slope in experiment [5] is -5.9e-05 (inactive). In experiment [6], the slope was 0.00527 (inactive).

In the case of `Cc1ccc(NC(=O)CCC(=O)O)cc1F`, the cell count in experiment [1] is 381. In addition, the inhibition in experiment [1] was 9.4% (inactive); in experiment [3], -10.9% (inactive); in experiment [7], 16.4% (inactive); in experiment [8], 24.4% (inactive). For the same compound, the inhibition of aggregation in experiment [2] is -13.4% (inactive). The nuclei count in experiment [2] came out at 97.1%; in experiment [3] it was 115%. The fluorescence slope in experiment [4] is -0.508 (inactive). The NADPH fluorescence slope in experiment [5] is -7.1e-05 (inactive). Also, the slope in experiment [6] was 0.00611 (inactive).

Consider `Cn1c(=O)oc2cc(S(=O)(=O)N3CCN(c4ccccn4)CC3)ccc21`, for which the cell count in experiment [1] was 826. Besides, the inhibition in experiment [1] was 8% (inactive); in experiment [3], -36.5% (inactive); in experiment [7] it was 15% (inactive); in experiment [8], 31.2% (inactive). Besides, in experiment [2], the inhibition of aggregation was 24.1% (inactive). The nuclei count in experiment [2] is 116%; in experiment [3], 117%. The fluorescence slope in experiment [4] is -0.577 (inactive). In experiment [5], the NADPH fluorescence slope is -4.3e-05 (inactive). Further, the slope in experiment [6] was 0.00702 (inactive).

As to `Cc1nn(C(=O)c2ccoc2C)c(N)c1-c1ccccc1`, in experiment [1], the cell count was found to be 764. Moreover, the inhibition in experiment [1] was -1.1% (inactive); in experiment [3] it was -25.3% (inactive); in experiment [7], -27.9% (inactive); in experiment [8], -123% (inactive). Further, the inhibition of aggregation in experiment [2] is -13.8% (inactive). For the same compound, the results for the nuclei count in experiment [2] and in experiment [3] were 132% and 116%, respectively. Also, in experiment [4], the fluorescence slope was -0.534 (inactive). Moreover, the NADPH fluorescence slope in experiment [5] is -4.2e-05 (inactive). For the same compound, the slope in experiment [6] is 0.007 (inactive).

As for `CN(Cc1nc(-c2ccncc2)no1)S(=O)(=O)c1ccccc1`, in experiment [1], the cell count was 560. Also, the inhibition is 0.6% (inactive) in experiment [1], -18.6% (inactive) in experiment [3], 12.9% (inactive) in experiment [7] and 13.2% (inactive) in experiment [8]. In addition, in experiment [2], the inhibition of aggregation is -16.9% (inactive). In addition, the nuclei count in experiment [2] is 103%; in experiment [3] it was 104%. Moreover, in experiment [4], the fluorescence slope was -0.654 (inactive). The NADPH fluorescence slope in experiment [5] is -4.4e-05 (inactive). In experiment [6], the slope was 0.00664 (inactive).

In the case of `CCN(CC)c1ccc(NC(=O)CN2CCN(CC(=O)Nc3ccccc3F)CC2)cc1`, the cell count in experiment [1] is 348. The inhibition in experiment [1] is 3.1% (inactive); in experiment [3] it was -45.9% (inactive); in experiment [7], 12.9% (inactive); in experiment [8] it was 19.4% (inactive). Further, in experiment [2], the inhibition of aggregation was 5.8% (inactive). The figures for the nuclei count in experiment [2] and in experiment [3] were 104% and 113%, respectively. Also, the fluorescence slope in experiment [4] was -0.413 (inactive). In addition, the NADPH fluorescence slope in experiment [5] is -3.8e-05 (inactive). Also, in experiment [6], the slope was 0.00308 (inactive).

As for `CCOn1c(=O)c(=O)n(OCc2ccccc2)c2ccccc21`, in experiment [1], the cell count was 355. For the same compound, the inhibition is 0.3% (inactive) in experiment [1], -32.9% (inactive) in experiment [3], 19.9% (inactive) in experiment [7] and 25% (inactive) in experiment [8]. In experiment [2], the inhibition of aggregation was 13% (inactive). Besides, the nuclei count in experiment [2] was 97.7%; in experiment [3], 120%. For the same compound, in experiment [4], the fluorescence slope was -0.345 (inactive). In addition, the NADPH fluorescence slope in experiment [5] is -5.2e-05 (inactive). In addition, the slope in experiment [6] is 0.00578 (inactive).

For the compound `CCOc1ccccc1NC(=O)CCSc1nc2n[nH]c(C)c2c(=N)n1-c1ccccc1Cl`, the cell count in experiment [1] is 621. Besides, the inhibition in experiment [1] is -10.2% (inactive); in experiment [3] it was 30.1% (inactive); in experiment [7], 3.64% (inactive); in experiment [8], 5.23% (inactive). Also, in experiment [2], the inhibition of aggregation is -22.3% (inactive). Moreover, the nuclei count in experiment [2] came out at 77.9%; in experiment [3], 62.2%. Besides, the fluorescence slope in experiment [4] was -0.417 (inactive). Also, in experiment [5], the NADPH fluorescence slope is -4.1e-05 (inactive). Moreover, in experiment [6], the slope was 0.00336 (inactive).

For the compound `CCc1ccc(N(CC(=O)NC2CCCC2)S(=O)(=O)c2c(C)noc2C)cc1`, in experiment [1], the cell count is 720. The inhibition in experiment [1] is -0.8% (inactive); in experiment [3], -48.7% (inactive); in experiment [7] it was 4.77% (inactive); in experiment [8] it was 37.7% (inactive). The inhibition of aggregation in experiment [2] is -6% (inactive). Besides, the nuclei count in experiment [2] worked out at 97.9%; in experiment [3], 102%. Further, the fluorescence slope in experiment [4] is -0.569 (inactive). For the same compound, the NADPH fluorescence slope in experiment [5] was -4.6e-05 (inactive). In experiment [6], the slope is 0.00649 (inactive).

In the case of `COc1ccc(NC(=O)CSc2c(C)nn(-c3nnc(C)c(=O)[nH]3)c2C)cc1`, the cell count in experiment [1] was 387. The inhibition in experiment [1] was -4.5% (inactive); in experiment [3], -170% (inactive); in experiment [7] it was 1.41% (inactive); in experiment [8], 3.06% (inactive). For the same compound, the inhibition of aggregation in experiment [2] is -12.6% (inactive). Besides, the nuclei count in experiment [2] came out at 107%; in experiment [3] it was 134%. In experiment [4], the fluorescence slope is -0.537 (inactive). The NADPH fluorescence slope in experiment [5] was 2e-05 (inactive). In experiment [6], the slope is 0.00687 (inactive).

In the case of `CCOC(=O)N1CCC(NC(=O)CS(=O)(=O)Cc2nc(-c3ccccc3C)oc2C)CC1`, the cell count in experiment [1] was 699. In addition, the inhibition in experiment [1] is -7.5% (inactive); in experiment [3] it was -66.8% (inactive); in experiment [7] it was 9.06% (inactive); in experiment [8] it was -5.43% (inactive). Further, the inhibition of aggregation in experiment [2] is 2.1% (inactive). Also, the values for the nuclei count in experiment [2] and in experiment [3] were 96.6% and 119%, respectively. For the same compound, the fluorescence slope in experiment [4] was -0.513 (inactive). The NADPH fluorescence slope in experiment [5] is -2.7e-05 (inactive). For the same compound, in experiment [6], the slope is 0.00671 (inactive).

For the compound `CN1/C(=C\C(=O)C(F)F)C(C)(C)c2ccccc21`, the cell count in experiment [1] was determined as 296. Besides, the inhibition in experiment [1] was 3.5% (inactive); in experiment [3] it was 17.2% (inactive); in experiment [7], 20.8% (inactive); in experiment [8], 17.4% (inactive). For the same compound, the inhibition of aggregation in experiment [2] is -24% (inactive). Further, the nuclei count in experiment [2] was 104%; in experiment [3], 116%. Moreover, in experiment [4], the fluorescence slope is -0.504 (inactive). Further, in experiment [5], the NADPH fluorescence slope is 1.6e-05 (inactive). In experiment [6], the slope was 0.00399 (inactive).

Broadly, the inhibition is the drop in the measured response relative to a control, in per cent.
